This is part of a sample that, as a whole, favours compounds with a hit. Of some 83,000 tested, about 20% had one in any assay.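 Growth was measured after 48 h exposure to one concentration of compound in 96-well plates. Values under 10 count as active.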 Unmarked numbers belong to inactive results. Calls of active or inactive are those of the source.
How the values were obtained:
Test in all cases: NCI-60 one-dose screen, 48 h (100 = growth as untreated, 0 = no growth, -100 = all killed)
Details in all cases: 10 µM unless noted
[1] = tested on: HCT-15 colon
[2] = tested on: HT29 colon
[3] = tested on: SNB-75 CNS
[4] = tested on: SNB-19 CNS
[5] = tested on: U251 CNS
[6] = tested on: PC-3 prostate
[7] = tested on: SK-MEL-5 melanoma
[8] = tested on: UACC-62 melanoma
[9] = tested on: LOX IMVI melanoma
[10] = tested on: SK-MEL-28 melanoma

COc1cc(/C=C2\CCCC3=C2N=C2SC(C)=NN2C3c2cc(OC)c(OC)c(OC)c2)cc(OC)c1OC (stereo not given)
growth [1]: -20.6% (active)
growth [2]: 13.9%
growth [3]: -7.84% (active)
growth [4]: 32.3%
growth [5]: 20.9%
growth [6]: 57.7%
growth [7]: 45.2%
growth [8]: -31.2% (active)
growth [9]: -67.6% (active)
growth [10]: 26.3%

Cc1nc2scc(-c3ccccc3)n2c(=O)c1CCO
growth [1]: 96.1%
growth [2]: 103%
growth [3]: 71.6%
growth [4]: 98.3%
growth [5]: 103%
growth [6]: 87.7%
growth [7]: 100%
growth [8]: 97.6%
growth [9]: 92.3%
growth [10]: 113%

O=S(=O)(c1ccccc1)n1ccc(-c2ccc3c(c2)CCO3)n1
growth [1]: 92.8%
growth [2]: 92.8%
growth [3]: 76.2%
growth [4]: 83.4%
growth [5]: 73.6%
growth [6]: 84.2%
growth [7]: 70.2%
growth [8]: 73.1%
growth [9]: 85.2%
growth [10]: 86.2%

O=C(Nc1ccc(I)cc1)c1cccc([N+](=O)[O-])c1O
growth [1]: 18.6%
growth [2]: 28.1%
growth [3]: 41.2%
growth [4]: 16.8%
growth [5]: 10.3%
growth [6]: 7.46% (active)
growth [7]: -44.1% (active)
growth [8]: 20.8%
growth [9]: 8.65% (active)
growth [10]: 21.5%

Cc1ccc2nc(SCn3nnc4ccccc4c3=O)[nH]c2c1
growth [1]: 125%
growth [2]: 102%
growth [3]: 88%
growth [4]: 108%
growth [5]: 103%
growth [6]: 103%
growth [7]: 101%
growth [8]: 98.4%
growth [9]: 100%
growth [10]: 121%

C=C1C(=O)O[C@H]2[C@H]1CC/C(Cn1cc(-c3ccccc3C(F)(F)F)nn1)=C\CC[C@@]1(C)O[C@@H]21
growth [1]: -70.7% (active)
growth [2]: -85.3% (active)
growth [3]: 35.1%
growth [4]: 53.3%
growth [5]: 13.1%
growth [6]: -31.1% (active)
growth [7]: 14.5%
growth [8]: -61.8% (active)
growth [9]: -91.7% (active)
growth [10]: -58.9% (active)

Clc1cccc(Cl)c1Cn1c(-c2cncs2)nc2ccccc21
growth [1]: 79.5%
growth [2]: 91.5%
growth [3]: 83.1%
growth [4]: 97.8%
growth [5]: 93.7%
growth [6]: 62.2%
growth [7]: 58.9%
growth [8]: 61.2%
growth [9]: 85%
growth [10]: 105%

C/C1=C\CCC2(C)OC2CC2CCC(C)(O)C(CC1)C2(C)C (stereo not given)
growth [1]: 89.4%
growth [2]: 107%
growth [3]: 108%
growth [4]: 87.7%
growth [5]: 91%
growth [6]: 85.2%
growth [7]: 84.8%
growth [8]: 88%
growth [9]: 101%
growth [10]: 119%

CC(=O)Nc1nc(C(=O)N2N=C(C)/C(=C/c3cccs3)C2=O)cs1
growth [1]: 93.1%
growth [2]: 96.5%
growth [3]: 92%
growth [4]: 102%
growth [5]: 99.4%
growth [6]: 102%
growth [7]: 109%
growth [8]: 113%
growth [9]: 98%
growth [10]: 111%

CCOC(=O)c1cc(/C(=N\O)c2cc(OC)c(OC)c(OC)c2)n2cc(C)cc(C)c12
growth [1]: 17.9%
growth [2]: 6.89% (active)
growth [3]: 25.1%
growth [4]: 40.5%
growth [5]: 12.6%
growth [6]: 41%
growth [7]: 12.1%
growth [8]: 19.8%
growth [9]: 31.8%
growth [10]: 56.1%

CC(C(=O)n1cc(-c2ccccc2)c(-c2ccccc2)c1)c1ccccc1 (stereo not given)
growth [1]: 112%
growth [2]: 107%
growth [3]: 92.9%
growth [4]: 102%
growth [5]: 91.1%
growth [6]: 95.9%
growth [7]: 99.1%
growth [8]: 106%
growth [9]: 97.8%
growth [10]: 112%

CN(C)c1ccc(/C=C\N=Nc2ccc(Br)cc2)cc1
growth [1]: 36.2%
growth [2]: 52.9%
growth [3]: 82%
growth [4]: 96.2%
growth [5]: 68.4%
growth [6]: 52.3%
growth [7]: 76.5%
growth [8]: 17.2%
growth [9]: 13.2%
growth [10]: 83.9%

COc1cc(-c2n[nH]nc2-c2ccc3c(c2)OCCO3)cc(OC)c1OC
growth [1]: 6.81% (active)
growth [2]: -12.7% (active)
growth [3]: 25.4%
growth [4]: 42.6%
growth [5]: -27.3% (active)
growth [6]: 16.5%
growth [7]: -39.5% (active)
growth [8]: 27%
growth [9]: 15.2%
growth [10]: 38.9%

COc1ccc(C2CC(=O)Nc3c2c(C)nn3-c2nc3ccccc3[nH]2)cc1OC (stereo not given)
growth [1]: 85.9%
growth [2]: 95.3%
growth [3]: 50.9%
growth [4]: 84.9%
growth [5]: 84.4%
growth [6]: 75.4%
growth [7]: 71.2%
growth [8]: 68.8%
growth [9]: 44.2%
growth [10]: 88.1%

COc1ncc(-c2ccc3ncnc(Nc4cccc(Cl)c4)c3c2)cc1NS(=O)(=O)CCN1CCOCC1
growth [1]: 6.62% (active)
growth [2]: 10.1%
growth [3]: -19.2% (active)
growth [4]: 21.2%
growth [5]: 28.3%
growth [6]: 12.4%
growth [7]: -19.6% (active)
growth [8]: -21.4% (active)
growth [9]: 1.29% (active)
growth [10]: -4.89% (active)

CCN(CC)CCC(=O)c1cccc2ccccc12
growth [1]: 102%
growth [2]: 110%
growth [3]: 101%
growth [4]: 102%
growth [5]: 104%
growth [6]: 95.3%
growth [7]: 114%
growth [8]: 97%
growth [9]: 94.3%
growth [10]: 111%

CCC1CCc2nc3sc(C(=O)Nc4ccccc4C)c(N)c3cc2C1 (stereo not given)
growth [1]: 26.3%
growth [2]: 7.01% (active)
growth [3]: 25.9%
growth [4]: 54.1%
growth [5]: 42%
growth [6]: 26.8%
growth [7]: 26.6%
growth [8]: 33.2%
growth [9]: 35%
growth [10]: 49.5%

COc1ccc(Cn2c(SC)nc(=O)n(Cc3ccc(Cl)cc3)c2=O)cc1
growth [1]: 98.5%
growth [2]: 121%
growth [3]: 80.7%
growth [4]: 97%
growth [5]: 93.2%
growth [6]: 90.1%
growth [7]: 107%
growth [8]: 87.7%
growth [9]: 87.5%
growth [10]: 102%

CNC(C)=O
growth [1]: 105%
growth [2]: 94.8%
growth [3]: 104%
growth [4]: 104%
growth [5]: 93.4%
growth [6]: 96.6%
growth [7]: 102%
growth [8]: 105%
growth [9]: 95%
growth [10]: 101%

COc1cc2c3c(c(=O)oc2cc1OS(=O)(=O)c1ccc(C(F)(F)F)cc1)CCCCC3
growth [1]: 79.2%
growth [2]: 78.8%
growth [3]: 8.09% (active)
growth [4]: 76.7%
growth [5]: 82.1%
growth [6]: 68.1%
growth [7]: 69.5%
growth [8]: 68.1%
growth [9]: 93.5%
growth [10]: 76.3%

COc1cccc(NC(=O)Cn2cc3c(=O)oc4ccccc4c3n2)c1
growth [1]: 109%
growth [2]: 105%
growth [3]: 64.7%
growth [4]: 102%
growth [5]: 125%
growth [6]: 97.4%
growth [7]: 100%
growth [8]: 100%
growth [9]: 113%
growth [10]: 94%

COc1cc(-c2nc(-c3nc4ccccc4[nH]3)cc3c2[nH]c2ccccc23)cc(OC)c1OC
growth [1]: 42.3%
growth [2]: 49.7%
growth [3]: 79.3%
growth [4]: 66.9%
growth [5]: 48%
growth [6]: 14.1%
growth [7]: 29%
growth [8]: 28.5%
growth [9]: 38.7%
growth [10]: 44.2%

C=CCN=C1NC(=O)/C(=C/c2cc(C(C)(C)C)c(O)c(C(C)(C)C)c2)S1
growth [1]: 42.1%
growth [2]: 26.9%
growth [3]: 88.8%
growth [4]: 83.6%
growth [5]: 77%
growth [6]: 62.4%
growth [7]: 49.3%
growth [8]: 63.8%
growth [9]: 70.8%
growth [10]: 73.3%

CCOC(=O)C1=C(CSC(=S)N(C2CCCCC2)C2CCCCC2)N(C)C(=O)NC1c1ccccc1 (stereo not given)
growth [1]: 39.6%
growth [2]: 22%
growth [3]: 71.8%
growth [4]: 49.2%
growth [5]: 39.5%
growth [6]: 21.6%
growth [7]: 14.7%
growth [8]: 46.1%
growth [9]: 33%
growth [10]: 75.8%

CCOC(=O)c1ccccc1NC(c1ccccc1)c1ccc2cccnc2c1O (stereo not given)
growth [1]: 23%
growth [2]: 39.4%
growth [3]: 52.7%
growth [4]: 30.9%
growth [5]: 17.7%
growth [6]: 25.4%
growth [7]: 4.23% (active)
growth [8]: 12.8%
growth [9]: 11.9%
growth [10]: 38.3%
